About 3,500 (1.2%) of roughly 290,000 compounds were called active. The full list was thinned out, with actives kept by preference. Values without a mark were called inactive.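 The calls were made as follows: active = inhibition above the campaign mean inhibition over all tested compounds plus 3 SD (cut at about 28% in these data); inactive = the rest.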
tested on: M18 aspartyl aminopeptidase (Plasmodium falciparum 3D7); assay: inhibition of P. falciparum M18 aminopeptidase – biochemical, QFRET, recombinant enzyme, primary screen (AID 1822); settings: recombinant PfM18AAP, H-Glu-NHMec fluorogenic cleavage; at 7.35 µM; stronger effect = higher value;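 also: 0% = plate median of test compound wells and 100% = 2 mM ZnCl2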

Row | Structure (SMILES) | inhibition
1 | CCOc1ccc(-c2cc(C)[n+](CCN(CC)CC)c(-c3ccc(OCC)cc3)c2)cc1 | -4.54%
2 | COc1cccc(N2C(=O)NC(=O)/C(=C\c3cn(C)c4ccccc34)C2=O)c1 | 31.5% (active)
3 | COc1cccc(N2C(=O)NC(=O)/C(=C\c3ccc([N+](=O)[O-])s3)C2=O)c1 | 9.11%
4 | Cc1cccc(NC(=O)N2CC3CC(C2)c2cccc(=O)n2C3)c1 (stereo not given) | -2.4%
5 | Cc1cccc(N2C(=O)NC(=O)/C(=C\c3cnn(-c4ccccc4)c3)C2=O)c1 | -3.93%
